Screening results from PubChem.
Tg IFNy HTS: blocks Toxoplasma gondii growth in the presence of IFN-gamma; Toxoplasma gondii growth in IFN-gamma-treated host cells; hits give low values; activity change, negative = inhibition, % (concentration not given with the values); 69,000 tested, 3.8% active; AID 1259416; in the data active means activity change below about -70%, passing the limit was not always enough;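 further: host cells are HeLa cells infected with Toxoplasma gondii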
* = called active by the depositor; i = inactive. Many of the other results were omitted from the sample, so hits are more common in it than they were.

SMILES	Tg IFNy HTS
O=C(NCc1ccc(S(=O)(=O)N2CCCC2)cc1)c1ccc(-n2cccn2)nc1	-17
COc1cccc(CN2CC[C@@H]3OCCN(C(=O)c4ccco4)[C@@H]3C2)n1	2
CSc1ccc(-c2noc(-c3c(O)c4cc(C)ccc4[nH]c3=O)n2)cc1	17
COc1cccc(-c2nc(Cc3nc(-c4ccccc4)oc3C)no2)c1	53
CC(=O)N1CCC2(CC1)CC(NC(=O)c1cccn1C)c1ccccc1O2 (stereo unspecified)	0
Cc1ccc(NC(=O)c2c(O)c3cccnc3[nH]c2=O)cc1	59
CC(C)C[C@H](NC(=O)[C@H](CC(N)=O)NC(=O)[C@@H](NC(=O)[C@@H](N)CCC(=O)O)C(C)C)[C@@H](O)C[C@@H](C)C(=O)N[C@@H](C)C(=O)N[C@@H](CCC(=O)O)C(=O)N[C@@H](Cc1ccccc1)C(=O)O	11
COc1cc(OC)cc(-c2noc(-c3nnn(Cc4nc(-c5cccc(C)c5)oc4C)c3C)n2)c1	3
CS(=O)(=O)N1C[C@@H]2N[C@H](C1)[C@@H]2c1ccc(-c2ccccc2)cc1	-67
CC(C)NC(=O)Nc1ccc2c(c1)C(=O)N([C@@H](C)CO)C[C@@H](C)[C@H](CN(C)C(=O)C1CCCCC1)OCCCC[C@H](C)O2	333
CC(NC(=O)c1c(O)c2cccnc2n(-c2cccc(F)c2)c1=O)c1ccccc1 (stereo unspecified)	-109*
CCN1c2cc(C)ccc2-n2cccc2C12CCN(C(=O)Nc1cccc(SC)c1)CC2	-87*
Cc1[nH]cnc1-c1nccn1CCN1CCOC1=O	4
C/C(=C\COc1cc(=O)[nH]c2ccccc12)CCC1OC(C)(C)OC1(C)C (stereo unspecified)	-13
CC(C)C(=O)N1CC2CN(CCCc3ccccc3)C2C1 (stereo unspecified)	-7
O=C(NCCc1csc(C2CCCN(C(=O)/C=C/c3cccs3)C2)n1)C1CC1 (stereo unspecified)	-4
O=C(CCC(=O)c1cccs1)c1cccs1	240
Cc1ccsc1[C@@H]1CCN(C(=O)Cn2cc(C)c(=O)[nH]c2=O)C[C@H]1O	158
CCn1cc(C(=O)N(CCOC)Cc2cccs2)c(=O)c2ccc(C)nc21	5
c1ccc(-n2nnnc2CSc2nc3ccccc3[nH]2)cc1	-1
COc1cccc(CN(C(=O)c2ccc(C)cc2)C2(C(=O)NCc3ccccc3)CCN(C(C)=O)CC2)c1OC	-93*
COCCN1C(=O)CCc2cc(NC(=O)c3ccc(OC)cc3)ccc21	-37
C[C@]12CC[C@@H]3c4ccc(O)cc4C(=O)C[C@H]3[C@@H]1CC[C@@H]2O	-3
Cc1ccc(NC(=O)CN2C(=O)CCc3cc(S(=O)(=O)N4CCCCC4C)ccc32)cc1C (stereo unspecified)	-84*
Cc1c(CN(C)C(=O)C2CC3(CCNCC3)CN2)[nH]c2ccccc12 (stereo unspecified)	2
SMILES	Tg IFNy HTS
COc1ccc(-c2nc(NCC3CCN(Cc4cccc(C)c4)CC3)c3ccccc3n2)cc1	-36
Cc1c(C(=O)N2CCC(C)CC2)oc2ccc3c(c12)C(=O)CC1(CCCCCC1)O3	-110*
O=C(NCCc1csc(-c2ccccc2)n1)c1ccc(Cl)cc1	399
CCOc1ccc2[nH]c(=O)c(CN3CCCN(C(=O)C4CC4)CC3)cc2c1	-83*
COc1ccccc1C(=O)NCCc1csc(-c2ccc(F)cc2)n1	-93*
C=Cn1cc(CN(C)Cc2nc3ccccc3n2C)cn1	-8
COc1ccc(-c2nc3c(s2)CN(S(=O)(=O)c2cccc(Cl)c2)CC3)cc1	0
Cc1cccc(NC(=O)CN2C(=O)CCc3cc(S(=O)(=O)N4CCC(C)CC4)ccc32)c1	-30
Cc1cnc(-n2cnnc2)c(-c2ccc(S(C)(=O)=O)cc2)c1	2
CN(C)C1CCN(C(=O)c2ccsc2)C(C(=O)O)C1 (stereo unspecified)	-33
Cc1nc(N2CCOC(C(F)(F)F)C2)c2ccsc2n1 (stereo unspecified)	-7
FC(F)(F)c1cccc(-c2ccc(-c3cccc(C(F)(F)F)c3)o2)c1	-11
Cc1ccc(S(=O)(=O)N2CCC3(CC2)NCCN=C3NCc2ccc(Cl)cc2)cc1C	-35
COc1ccccc1NC(=O)N1C2CCC1CC(O)(c1cccnc1)C2 (stereo unspecified)	31
CCOC(=O)c1c(C)nc2ccc(Cl)cc2c1-c1ccccc1	-5
CCn1ncc2c1C(COC)CN(C(=O)C1=CCCC1)C2 (stereo unspecified)	-4
CN1CCN(c2cc(C(=O)Nc3cc4c(cc3Cl)NC(=O)CO4)ccn2)CC1	12
CCCC(=O)N1CCc2c([nH]c3ccccc23)C12C(=O)Nc1ccc(Br)cc12 (stereo unspecified)	-82*
CCOc1ccc(S(=O)(=O)N2CCC3(CC2)c2cccn2-c2ccc(C)cc2N3CC)cc1	-92*
O=C(N(CCN(Cc1ccccc1)C(=O)C(F)(F)F)Cc1ccccc1)C(F)(F)F	9
O=C(Nc1cccc(F)c1)N1CCC2(CC1)Nc1ccccc1-n1cccc12	i
CCc1ccc(Nc2nc(C(=O)NCc3cccc(OC)c3)nc3ccccc23)cc1	-72*
Cn1c(=O)c(C(=O)Nc2cnn(Cc3cccc(F)c3)c2)nc2ccccc21	-17
O=C(/C=C/c1cccc(S(=O)(=O)Nc2ccccc2)c1)NO	-71*
COC(C)c1cccc(-c2cnc(-n3cnnc3)c(C)c2)c1 (stereo unspecified)	-11
SMILES	Tg IFNy HTS
CCNC(=O)c1ccc(-c2nc(CN3CCN(c4ccccc4)CC3)c(C)o2)cc1	45
c1ccc(CN2CCCC(c3nnc(-c4ccncc4)o3)C2)cc1 (stereo unspecified)	-59
C[C@]12CCC3C(CC=C4C[C@@H](O)CC[C@@]43C)C1CCC2[C@]1(C)CCC(=O)O1 (stereo partly specified)	-65
Cc1ccccc1-c1ncc(CNCCSc2nnnn2C)s1	5
Cc1c(COC(=O)c2ccc(Cl)cc2Cl)sc2ccccc12	-60
FC(F)(F)c1ccc(-c2noc(/C=C/c3ccccc3)n2)cc1	81
